Assay results reported in PubChem BioAssay AID1851 (National Center for Advancing Translational Sciences (NCATS), 2009).
Values joined by “and” are separate entries in the source; they are usually repeats but may differ in a detail not shown here. Equal values may be shown once. Hit rate of the full screen: of about 16,000 compounds, about 2,600 (16%) were called active. Another 20% or so got no clear call; they are omitted. Calls come from the whole dose curve; as a rule, active = well fitted curve in the direction sought with a large enough effect; inconclusive = small, poorly fitted or top-dose-only effect, or effect the other way; inactive = no such curve, though single readings can be large or run the other way. The list is a sample of the results. Where a structure was tested more than once in an assay, its records may differ in their call.

Target: Cytochrome P450 2D6 (Homo sapiens) (UniProt P10635)
Sequence (P10635 whole entry, looked up): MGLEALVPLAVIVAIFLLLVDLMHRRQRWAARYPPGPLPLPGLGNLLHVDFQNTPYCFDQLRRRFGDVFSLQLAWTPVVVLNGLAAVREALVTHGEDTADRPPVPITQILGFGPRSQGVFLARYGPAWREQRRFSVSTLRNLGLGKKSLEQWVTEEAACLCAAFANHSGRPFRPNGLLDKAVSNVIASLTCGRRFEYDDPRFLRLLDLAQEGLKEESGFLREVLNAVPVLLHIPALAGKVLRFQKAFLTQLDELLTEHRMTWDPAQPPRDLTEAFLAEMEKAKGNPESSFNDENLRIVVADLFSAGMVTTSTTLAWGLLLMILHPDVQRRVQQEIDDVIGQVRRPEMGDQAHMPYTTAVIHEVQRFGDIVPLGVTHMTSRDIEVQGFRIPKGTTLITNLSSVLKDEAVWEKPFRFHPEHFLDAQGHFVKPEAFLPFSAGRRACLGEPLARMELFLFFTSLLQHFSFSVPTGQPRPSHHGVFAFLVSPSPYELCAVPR
Test: Cytochrome panel assay with activity outcomes
Details: recombinant CYP, pro-luciferin dealkylation, luminescence, p450-cyp2d6; series mostly up to 57.1 µM
% is set by controls: 0 for no effect and ±100 for the full control effect.

Row | SMILES | AC50 | activity, negative = inhibition
1 | CC(=O)Nc1ccc(S(=O)(=O)NCC2CCC(C(=O)NCCC(C)C)CC2)cc1 (configuration not stated) | inactive | 
2 | CCOC(=O)c1ccccc1NC(=O)/C(C)=C/C(=O)O | inactive | 
3 | COc1ccc(NC(=O)CSc2nc(-c3ccc(C)cc3)cc(C(F)(F)F)c2C#N)cc1 | inactive | 
4 | N#Cc1c(NC(=O)CCN2C(=O)c3ccccc3C2=O)oc(-c2ccccc2)c1-c1ccccc1 | inactive | 
5 | O=C(O)CONC(=O)c1cc(OCC(F)(F)F)ccc1OCC(F)(F)F | inactive | 
6 | COc1ccc(NC(=O)C(=O)NNC(=O)c2cccs2)c(OC)c1 | inactive | 
7 | CCCCCN=c1ccn(Cc2ccccc2)c2ccccc12 | 10 µM (active) | 
8 | NS(=O)(=O)c1ccc(N=Nc2c(O)c(C(=O)O)cc3ccccc23)cc1 |  | 14.9% [at 11.4 µM] (inactive)
9 | Cc1nc2nc[nH]n2c(=O)c1NC(=O)CC12CC3CC(CC(C3)C1)C2 | inactive | 
10 | CCC(=O)Nc1ccc(C(=O)CSc2nnc(-c3ccc(O)cc3)n2CC2CCCO2)cc1OC (configuration not stated) | inactive | 
11 | COCC(=O)N1CCC2(CC1)CCN(C(=O)Nc1cccc(F)c1)CC2 | inactive | 
12 | O=C(NCc1ccccc1)c1ccc2c(c1)C(=O)N(CC1CCCO1)C2=O (configuration not stated) | inactive | 
13 | CC(=O)O[C@@H](C)C[N+](C)(C)C | inactive | 
14 | C=CC[C@@H]1C=C[C@H](O/N=C(\C)CCN2CCCCc3nc(C)c(C)cc32)[C@H](CO)O1 | 3.98 µM (active) | 
15 | COc1c2ccoc2nc2c(OC)c(OC[C@H](O)C(C)(C)O)ccc12 |  | -1.44% [at 25.6 µM] (inactive)
16 | CCn1c(COc2ccccc2)nnc1SCC(=O)c1cccc([N+](=O)[O-])c1 | inactive | 
17 | Cc1noc(C)c1C(=O)N1CCC2(CCN(Cc3ccccc3)CC2)CC1 | inactive | 
18 | CC(C)(C)NC(=O)COC(=O)c1cncc(Br)c1 | inactive | 
19 | CCc1ccccc1NC(=S)NCc1ccc2c(c1)OCO2 | 1.26 µM (active) | 
20 | Cn1nnnc1SCc1ccc(C(=O)Nc2ccc(Br)cc2)cc1 | inactive | 
21 | Nc1ncc(-c2ccccc2)n1CC1CCCO1 (configuration not stated) | 3.55 µM (active) | 
22 | COc1cc(C2C(C#N)=C(N)OC3=C2C(=O)CCC3)c([N+](=O)[O-])cc1OC (configuration not stated) | inactive | 
23 | CCn1c(=O)[nH]c2ccccc21 | inactive | 

Row | SMILES | AC50 | activity, negative = inhibition
24 | C[C@@]1(C(=O)O)CCC[C@@H]1C(=O)O |  | 9.41% [at 11.4 µM] (inactive)
25 | C#CCCCO/N=C1/C[C@@H](O)[C@@H](O)[C@@H]2[C@@H]3C(=O)N(C[C@@H]4CCCO4)C(=O)[C@H]3CC[C@@H]12 |  | 9.44% [at 11.4 µM] (inactive)
26 | COC(=O)C1=C(C)NC(C)=C([N+](=O)[O-])[C@@H]1c1ccccc1C(F)(F)F | 6.31 µM (active) | 
27 | CCOC(=O)c1c(C)[nH]c(C(=O)OCC(=O)NC2CCS(=O)(=O)C2)c1C (configuration not stated) | inactive | 
28 | Cc1ccc(CNc2nc(N)c([N+](=O)[O-])c(Nc3ccc(F)cc3)n2)cc1 | inactive | 
29 | CCOC(=O)N1CCN(S(=O)(=O)c2ccc(C(=O)Nc3ccc(F)cc3F)cc2)CC1 | inactive | 
30 | Cc1nc2c(O)cccc2c(=O)[nH]1 | 12.6 µM (active) | 
31 | NS(=O)(=O)c1ccc(N=Nc2ccc[nH]c2=O)cc1 |  | -6.28% [at 11.4 µM] (inactive)
32 | CC1=C(CC(=O)O)c2cc(F)ccc2/C1=C\c1ccc(S(C)=O)cc1 (configuration not stated) | inactive | 
33 | FC(F)(F)c1ccccc1-c1nc(Nc2ccncc2)c2ccccc2n1 | 25.1 µM (active) | 
34 | Nc1ccc(S(=O)(=O)Nc2cnc3ccccc3n2)cc1 | inactive | 
35 | O=C(O)[C@@H]1[C@@H](C(=O)NCc2cccnc2)[C@@H]2C=C[C@@H]1O2 |  | 20.9% [at 11.4 µM] (inactive)
36 | NC(N)=NC(=O)Cc1c(Cl)cccc1Cl | inactive and 126 nM (active) | 
37 | CC(=O)N(O)CCCCCNC(=O)CCC(=O)N(O)CCCCCNC(=O)CCC(=O)N(O)CCCCCN |  | 2.63% [at 25.6 µM] (inactive)
38 | CO[C@@H](NC(N)=O)C(=O)O |  | 2.43% [at 11.4 µM] (inactive)
39 | O=C1NC(c2ccccc2)=NC1(NS(=O)(=O)c1ccccc1)C(F)(F)F (configuration not stated) | inactive | 
40 | CC(=O)Nc1nonc1NC(=O)c1ccc(C(C)(C)C)cc1 | 10 µM (active) | 
41 | NC(N)=NNC(=O)C(=O)O |  | 7.44% [at 11.4 µM] (inactive)
42 | Cc1cc(C)n2c(SCC(=O)N(C)C3CCS(=O)(=O)C3)nnc2n1 (configuration not stated) | inactive | 
43 | Cc1ccc(C(=O)N2CCN(C3c4cccc5cccc(c45)C3NS(=O)(=O)c3ccccc3)CC2)cc1 (configuration not stated) | 2.82 µM (active) | 
44 | CCOC(=O)Cc1cc(=O)n2[nH]c(C)c(-c3ccccc3)c2n1 | inactive | 
45 | COc1ccc(COC(=O)N/N=C2/C[C@@H](O)[C@@H](O)[C@@H]3[C@@H]4C(=O)N(C(C)(C)C)C(=O)[C@H]4CC[C@H]23)cc1 |  | 19.2% [at 11.4 µM] (inactive)
46 | CCOC(=O)c1cc2c(=O)n3ccccc3nc2n(CCCOC)c1=NC(=O)C(C)(C)C | inactive | 

Row | SMILES | AC50 | activity, negative = inhibition
47 | COCCN(C(=O)C(C)C)c1nnc(-c2ccc(C)cc2)s1 | inactive | 
48 | CN(C)c1ccc(-c2cncnc2Nc2ccc(F)cc2)cc1 | 25.1 µM (active) | 
49 | COC(=O)[C@@]1(Cc2ccc(OC)cc2)[C@H]2c3cc(C(=O)N4CCCC4)n(Cc4cc(F)cc5c4OCOC5)c3C[C@H]2CN1C(=O)c1ccccc1 | inactive | 
50 | CCCS(=O)(=O)N1CCCC(C(=O)N2CCOCC2)C1 (configuration not stated) | inactive | 
51 | CS(=O)(=O)N1CCC2(CCN(c3ccccc3)CC2)CC1 | inactive | 
52 | CC(=O)OCC(=O)[C@@]1(OC(C)=O)[C@H](C)C[C@H]2[C@@H]3C[C@H](F)C4=CC(=O)C=C[C@@]4(C)[C@]3(F)[C@H](O)C[C@@]21C | inactive | 
53 | O=C(c1csnn1)N1CCC2(CCCN(Cc3ccccc3)C2)CC1 | 1.26 µM (active) | 
54 | CC(=O)NS(=O)(=O)c1ccc(NC(=O)NC2CCCCC2)cc1 | inactive | 
55 | CS(=O)(=O)N1CCN(c2c(Cl)cccc2[N+](=O)[O-])CC1 | inactive | 
56 | COC(=O)C/C=C\[C@@H](C)[C@@H](/C=N\O[C@@H](C)c1cn([C@H](CO)Cc2ccccc2)nn1)OC |  | 15.1% [at 11.4 µM] (inactive) and 6.44% [at 11.4 µM] (inactive)
57 | Cc1ccc(-n2c(=O)[nH]cc(C(=O)N3CCc4ccccc43)c2=O)cc1 | inactive | 
58 | O=C(CCc1ccccc1)Nc1nncs1 | 14.1 µM (active) | 
59 | O=C(c1ccccc1)c1cc(F)c(N2CCOCC2)cc1Cl | inactive | 
60 | O=C(O)NCc1ccccc1 (tested in a mixture with another compound) | 3.98 µM (active) | 
61 | Cc1ccc(S(=O)(=O)N(C)c2cc(S(=O)(=O)N3CCC(C)CC3)c(C)cc2C)cc1 | inactive | 
62 | C[C@@]1(C(=O)O)NCCc2cc(O)c(O)cc21 | inactive | 
63 | C=C[C@@]1(C)CC(=O)[C@@]2(O)[C@@]3(C)[C@@H](O)CCC(C)(C)[C@@H]3[C@H](OC(=O)CCN(C)C)[C@H](OC(C)=O)[C@@]2(C)O1 | inactive | 
64 | CCc1c(C)c(C#N)c2nc3ccccc3n2c1N1CCN(c2cc(C)ccn2)CC1 | inactive | 
65 | O=C1C2C3C=CC(C3)C2C(=O)N1c1ncn[nH]1 (configuration not stated) | inactive | 
66 | COc1ccc(NS(=O)(=O)c2cc(-c3nnnn3C)ccc2OC)cc1 | inactive | 
67 | CC(=O)c1ccc(NC(=O)C2CC(c3ccc(F)cc3)=NO2)cc1 (configuration not stated) | inactive | 
68 | COc1ncc2nc(-c3ccc(Cl)cc3)c(=O)n(-c3ccccc3)c2n1 | inactive | 
69 | CN(C(=O)c1c(O)c2ccccc2n(C)c1=O)c1ccccc1 | inactive | 

Row | SMILES | AC50 | activity, negative = inhibition
70 | C[C@H]1NC(=O)NC1=O | inactive | 
71 | COc1ccc2cc3[n+](cc2c1OC)CCc1cc2c(cc1-3)OCO2 | 2.51 µM (active) | 
72 | Cc1cc(C(F)F)n2nc(C(=O)Nc3sc4c(c3C#N)CCC(C)C4)nc2n1 (configuration not stated) | inactive | 
73 | CCCC(C(=O)OCCN(CC)CC)(c1ccccc1)c1ccccc1 | 63.1 nM (active) and 15.8 nM (active) | 
74 | CC1(C)[C@@H]2CC[C@]1(CC(=O)O)[C@H](Cl)C2 |  | 6.22% [at 11.4 µM] (inactive)
75 | CO[C@]1(C2=NCCN2)COc2ccccc2O1 | inactive and 794 nM (active) | 
76 | O=C(NNC(=O)C1CCCCC1)c1cnccn1 | inactive | 
77 | Cc1cccc(CNc2ccnc(-c3ccc(C(=O)N(C)C)cc3)n2)c1 | inactive | 
78 | CC(C)=C[C@H]1[C@@H](COC(=O)c2ccccc2Cl)C1(C)C |  | -3.97% [at 11.4 µM] (inactive)
79 | COc1ccc(NC(=O)C2CCN(C(=O)c3cccs3)CC2)c(OC)c1 | inactive | 
80 | O=C(Nc1ncc(Cc2ccccc2)s1)C1COc2ccccc2O1 (configuration not stated) | inactive | 
81 | CCOc1ccc(OCCOc2ncnc3ccccc23)cc1 | inactive | 
82 | COc1ccc(-n2c(-c3ccccc3)nc(=S)c3c2CCCC3)cc1 | inactive | 
83 | O=C(N/N=C/c1ccc(O)cc1)c1ccc(COc2cc(Cl)ccc2Cl)o1 | inactive | 
84 | O=c1cnc2cnc(Oc3ccccc3)nc2n1Cc1ccc(F)cc1 | inactive | 
85 | CCc1nc(N[C@H](C(=O)O)C(C)CC)c2oc3ccccc3c2n1 (some centres not stated) | inactive | 
86 | CCC#CCOCC(=O)Nc1ccccc1 | inactive | 
87 | Cc1nc(SCC(=O)NCCc2ccc(Cl)cc2)nc(C)c1C | 3.55 µM (active) | 
88 | Cc1c(C(=O)Nc2cccc(C(F)(F)F)c2)oc2ccc(S(=O)(=O)N3CCOCC3)cc12 | inactive | 
89 | CC(CO)(CO)Nc1ncnc2ccccc12 |  | -4.58% [at 11.4 µM] (inactive)
90 | O=C(N/N=C1/C[C@@H](O)[C@@H](O)[C@@H]2[C@@H]3C(=O)N(Cc4ccccc4)C(=O)[C@H]3CC[C@@H]12)OCc1ccccc1 |  | 9.46% [at 11.4 µM] (inactive)
91 | Cc1ccc2c(c1)NCC(C(=O)NC1CCCCC1)O2 (configuration not stated) | inactive | 
92 | COc1ccc(C(=O)NC(CO)c2nnc(SCc3ccc(Cl)c(Cl)c3)n2C)cc1 (configuration not stated) | inactive | 
